# Test results published in PubChem BioAssay (Tox21).
# “And” between values parts separate entries of the source, which are not always exact repeats. Identical values can stand only once. Values without a mark were called inactive. Records with an inconclusive call do not appear. Entries that show only a call come without a potency. The source made the active and inactive calls. Unless noted, calls come from the whole dose curve; as a rule, active = well fitted curve in the direction sought with a large enough effect in the repeat runs; inconclusive = weak or mixed curves; inactive = no such curve, though single readings can be large; an effect the other way counts as inactive or inconclusive.
# Columns and labels:
# [1] = qHTS assay to identify small molecule antagonists of the glucocorticoid receptor (GR) signaling pathway - cell viability counter screen (AID 720693); note: nearly all actives have a fitted effect of over 55% in size; note: potency is the fitted concentration of half-maximal effect
# [2] = qHTS assay for identifying genotoxic compounds that show differential cytotoxicity against isogenic chicken DT40 cell lines with known DNA damage response pathways - wild type cell line (AID 743012); note: nearly all actives have a fitted effect of over 60% in size; note: potency is the fitted concentration of half-maximal effect
# Summary of the method: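 Viability by ATP luminescence (CellTiter-Glo, 30 min RT) after 40 h compound treatment at 37 C/5% CO2, using 300 parental DNA repair-proficient DT40 cells per well.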
# [3] = qHTS assay for identifying genotoxic compounds that show differential cytotoxicity against isogenic chicken DT40 cell lines with known DNA damage response pathways - Rad54/Ku70 mutant cell line (AID 743015); note: nearly all actives have a fitted effect of over 60% in size; note: potency is the fitted concentration of half-maximal effect
# [4] = qHTS assay to identify small molecule antagonists of the thyroid receptor (TR) signaling pathway - cell viability counter screen (AID 743064); note: nearly all actives have a fitted effect of over 50% in size; note: potency is the fitted concentration of half-maximal effect
# Summary of the method: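 GH3.TRE-Luc rat pituitary cells dosed after 4 hr plating, co-stimulated with T3 at 1 nM final, incubated 23.5 h at 37 C. Viability measured in the same wells by CellTiter-Fluor fluorescence after 30 min further at 37 C.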
# [5] = qHTS assay to identify small molecule antagonists of the thyroid receptor (TR) signaling pathway (AID 743065); note: nearly all actives have a fitted effect of over 55% in size; note: potency is the fitted concentration of half-maximal effect
# Summary of the method: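 Antagonism measured as loss of luciferase signal in GH3 cells stably carrying a TRE-luciferase reporter, co-treated with compound and T3 (1 nM final) for 23.5 h at 37 C. Viability was read in the same well by CellTiter-Fluor.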
# [6] = qHTS assay to identify small molecule antagonists of the estrogen receptor alpha (ER-alpha) signaling pathway - cell viability counter screen (AID 743074; calls by dose curve; note: nearly all actives have a fitted effect of over 45% in size; note: potency is the fitted concentration of half-maximal effect)
# [7] = biological target: Estrogen receptor (Homo sapiens) (UniProt P03372); test: qHTS assay to identify small molecule agonists of the estrogen receptor alpha (ER-alpha) signaling pathway (AID 743075; calls by dose curve); details: HEK293 ER-alpha-UAS-bla, beta-lactamase FRET ratio, 18 h; activation: at 70.1 µM (top of the series)
# Chain of Estrogen receptor (Homo sapiens) (P03372 whole entry, looked up): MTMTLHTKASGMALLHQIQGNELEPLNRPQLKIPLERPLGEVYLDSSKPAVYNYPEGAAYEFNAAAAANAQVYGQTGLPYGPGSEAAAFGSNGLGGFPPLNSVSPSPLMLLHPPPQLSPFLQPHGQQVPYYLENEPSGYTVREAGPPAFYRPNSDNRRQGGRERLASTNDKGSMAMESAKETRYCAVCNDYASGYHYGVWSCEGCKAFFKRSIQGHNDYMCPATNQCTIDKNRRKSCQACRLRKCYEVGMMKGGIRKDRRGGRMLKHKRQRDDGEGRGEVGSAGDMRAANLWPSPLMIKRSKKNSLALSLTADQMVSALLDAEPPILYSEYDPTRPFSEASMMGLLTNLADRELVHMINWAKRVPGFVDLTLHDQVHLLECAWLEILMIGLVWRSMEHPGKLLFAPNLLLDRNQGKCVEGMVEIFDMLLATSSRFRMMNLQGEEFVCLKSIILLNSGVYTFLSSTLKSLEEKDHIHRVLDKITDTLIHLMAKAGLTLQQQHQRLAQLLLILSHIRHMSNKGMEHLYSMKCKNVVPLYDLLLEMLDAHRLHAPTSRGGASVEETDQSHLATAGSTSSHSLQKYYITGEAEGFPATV
# [8] = qHTS assay to identify small molecule antagonists of the estrogen receptor alpha (ER-alpha) signaling pathway using the BG1 cell line - cell viability counter screen (AID 743081);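 note: compound given together with 17beta-estradiol as the ER stimulus; nearly all actives have a fitted effect of over 45% in size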; note: potency is the fitted concentration of half-maximal effect
# [9] = qHTS assay to identify small molecule antagonists of the androgen receptor (AR) signaling pathway - cell viability counter screen (AID 743033; note: nearly all actives have a fitted effect of over 45% in size; note: potency is the fitted concentration of half-maximal effect)
# [10] = biological target: Androgen receptor (Homo sapiens) (UniProt P10275); test: qHTS assay to identify small molecule agonists of the androgen receptor (AR) signaling pathway using the MDA cell line (AID 743040; note: nearly all actives have a fitted effect of over 20% in size; note: potency is the fitted concentration of half-maximal effect)
# Chain of Androgen receptor (Homo sapiens) (P10275 whole entry, looked up): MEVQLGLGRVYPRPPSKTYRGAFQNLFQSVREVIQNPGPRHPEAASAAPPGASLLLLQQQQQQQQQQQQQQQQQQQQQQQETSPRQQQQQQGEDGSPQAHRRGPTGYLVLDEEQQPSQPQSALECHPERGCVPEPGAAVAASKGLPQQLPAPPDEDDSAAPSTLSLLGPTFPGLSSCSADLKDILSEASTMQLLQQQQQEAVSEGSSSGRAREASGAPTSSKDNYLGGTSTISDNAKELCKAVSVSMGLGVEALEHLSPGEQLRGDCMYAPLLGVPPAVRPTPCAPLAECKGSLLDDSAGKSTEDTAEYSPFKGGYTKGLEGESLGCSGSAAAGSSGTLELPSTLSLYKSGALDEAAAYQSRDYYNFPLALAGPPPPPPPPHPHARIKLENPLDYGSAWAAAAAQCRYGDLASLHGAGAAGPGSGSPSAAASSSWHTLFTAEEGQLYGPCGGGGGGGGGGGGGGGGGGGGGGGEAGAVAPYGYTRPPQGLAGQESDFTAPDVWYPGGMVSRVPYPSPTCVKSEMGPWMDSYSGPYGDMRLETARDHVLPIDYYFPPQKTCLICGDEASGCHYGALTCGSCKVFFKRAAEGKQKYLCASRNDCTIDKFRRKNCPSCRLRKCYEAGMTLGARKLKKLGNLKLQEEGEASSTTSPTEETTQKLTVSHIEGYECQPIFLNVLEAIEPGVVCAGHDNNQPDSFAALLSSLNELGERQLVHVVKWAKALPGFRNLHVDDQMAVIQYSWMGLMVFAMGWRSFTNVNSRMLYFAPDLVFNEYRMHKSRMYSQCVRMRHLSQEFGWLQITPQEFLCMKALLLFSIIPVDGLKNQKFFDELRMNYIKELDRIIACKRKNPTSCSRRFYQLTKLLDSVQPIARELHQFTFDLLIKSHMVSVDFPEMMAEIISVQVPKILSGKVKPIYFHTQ
# Summary of the method: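 Stable MMTV-luciferase reporter in MDA-kb2 cells; note the promoter carries GR as well as AR response elements. 16 h compound treatment, 37C, 0% CO2; ONE-Glo luminescence endpoint.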
# [11] = qHTS assay to identify small molecule antagonists of the androgen receptor (AR) signaling pathway using the MDA cell line - cell viability counter screen (AID 743041; note: nearly all actives have a fitted effect of over 45% in size; note: potency is the fitted concentration of half-maximal effect)
# Summary of the method: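 Using the breast carcinoma line MDA-kb2 AR-luc, test chemicals were co-incubated with R1881 for 16 h; CellTiter-Fluor reagent, added at 15.5 h, provided a fluorescence measure of live cells.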
# [12] = biological target: Androgen receptor (Homo sapiens) (UniProt P10275); test: qHTS assay to identify small molecule antagonists of the androgen receptor (AR) signaling pathway using the MDA cell line (AID 743042; note: nearly all actives have a fitted effect of over 55% in size)
# Summary of the method: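 Antagonist mode: compounds plus R1881 agonist added to MDA-kb2 AR-luc cells, incubated 16 h at 37C. Luciferase reporter luminescence quantified, with multiplexed CellTiter-Fluor readout for cell viability.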
# [13] = tested on: thyroid hormone receptor (rat, GH3 cells); test: qHTS assay to identify small molecule agonists of the thyroid receptor (TR) signaling pathway (AID 743066; calls by dose curve)
# [14] = biological target: Aromatase (Homo sapiens) (UniProt P11511); test: qHTS assay to identify aromatase inhibitors (AID 743083); note: nearly all actives have a fitted effect of over 55% in size; note: potency is the fitted concentration of half-maximal effect
# Chain of Aromatase (Homo sapiens) (P11511 whole entry, looked up): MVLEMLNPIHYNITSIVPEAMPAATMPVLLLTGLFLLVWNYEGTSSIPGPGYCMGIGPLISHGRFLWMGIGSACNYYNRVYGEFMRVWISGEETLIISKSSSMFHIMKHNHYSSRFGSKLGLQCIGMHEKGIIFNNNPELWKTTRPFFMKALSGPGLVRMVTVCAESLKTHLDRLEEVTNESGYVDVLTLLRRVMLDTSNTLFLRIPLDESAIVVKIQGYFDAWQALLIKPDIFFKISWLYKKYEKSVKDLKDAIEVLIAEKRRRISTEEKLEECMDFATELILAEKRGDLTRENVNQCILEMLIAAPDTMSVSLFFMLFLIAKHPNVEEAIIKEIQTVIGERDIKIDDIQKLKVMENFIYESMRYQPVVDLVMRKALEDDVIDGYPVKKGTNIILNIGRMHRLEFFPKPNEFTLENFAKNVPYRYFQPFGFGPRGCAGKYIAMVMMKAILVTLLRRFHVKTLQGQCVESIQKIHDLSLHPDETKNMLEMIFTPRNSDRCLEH
# [15] = qHTS assay for identifying genotoxic compounds that show differential cytotoxicity against isogenic chicken DT40 cell lines with known DNA damage response pathways - Rev3 mutant cell line (AID 743014); note: nearly all actives have a fitted effect of over 55% in size; note: potency is the fitted concentration of half-maximal effect
# [16] = biological target: Estrogen receptor (Homo sapiens) (UniProt P03372); test: qHTS assay to identify small molecule agonists of the estrogen receptor alpha (ER-alpha) signaling pathway using the BG1 cell line (AID 743079); details: BG1Luc4E2 cells, ERE-luciferase agonist, 22 h; note: nearly all actives have a fitted effect of over 20% in size; note: potency is the fitted concentration of half-maximal effect
# [17] = biological target: Estrogen receptor (Homo sapiens) (UniProt P03372); test: qHTS assay to identify small molecule antagonists of the estrogen receptor alpha (ER-alpha) signaling pathway (AID 743069; active = well fitted curve in the direction sought with a large enough effect in the signal ratio in the repeat runs, not every such curve was filed as active; the % refers to the signal ratio)
# Summary of the method: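 Fluorescence intensity from a beta-lactamase FRET substrate served as the read-out. Cells: HEK293 with stably integrated ER-alpha-UAS-bla reporter. Agonist 17beta-estradiol was co-added with compounds; incubation 18 hr at 37C, substrate 2 hr at room temperature.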
# [18] = qHTS assay to identify small molecule antagonists of the estrogen receptor alpha (ER-alpha) signaling pathway using the BG1 cell line (AID 743080; calls by dose curve;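 note: BG1 cells stimulated with 17beta-estradiol alongside compound; nearly all actives have a fitted effect of over 25% in size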)
# Summary of the method: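 BG1-Luc-4E2 cells (endogenous full-length ER-alpha, 4xERE luciferase) hormone-starved 5 days in charcoal-stripped FBS, plated 4,000/well for 24 h, then compound plus 17beta-estradiol for 21.5 h at 37 C; ONE-Glo luminescence read.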
# [19] = biological target: Androgen receptor (Homo sapiens) (UniProt P10275); test: qHTS assay to identify small molecule agonists of the androgen receptor (AR) signaling pathway (AID 743036; active = well fitted activation curve with a large enough effect in the signal ratio in the repeat runs, with a control signal flat, not every such curve was filed as active; the % refers to the signal ratio; note: potency is the fitted concentration of half-maximal effect)
# Summary of the method: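 AR-UAS-bla HEK293 cells, plated 4 h before dosing, were treated with compound for 16 h at 37C. beta-Lactamase reporter read after 2 h with LiveBLAzer B/G FRET substrate at room temperature.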
smiles,measurement,setting,value
CNCc1cc(F)ccc1Oc1ccc(Cl)c(Cl)c1,Potency,[1],inactive
same,Potency,[2],13.7 µM (active)
same,Potency,[3],13.7 µM (active)
same,Potency,[4],30.6 µM (active)
same,Potency,[5],30.6 µM (active)
same,Potency,[6],inactive
same,Potency,[7],inactive
same,Potency,[8],inactive
C[C@@H]1C[C@H]2[C@@H]3CCC4=CC(=O)C=C[C@]4(C)[C@@]3(Cl)[C@@H](O)C[C@]2(C)[C@@]1(OC(=O)c1ccco1)C(=O)CCl,Potency,[1],inactive
same,Potency,[2],12.7 µM (active)
same,Potency,[9],inactive
same,Potency,[10],0.0009 µM (active)
same,Potency,[11],inactive
same,Potency,[12],inactive
same,Potency,[13],inactive
same,Potency,[6],inactive
same,Potency,[8],inactive
same,Potency,[14],inactive
C[C@]12CCC(=O)C=C1CC[C@@H]1[C@@H]2[C@@H](O)C[C@@]2(C)[C@H]1CC[C@]2(O)C(=O)COC(=O)CCC(=O)O,Potency,[1],inactive
same,Potency,[15],18.8 µM (active)
same,Potency,[3],26.6 µM (active)
same,Potency,[9],inactive
same,Potency,[11],inactive
same,Potency,[4],inactive
same,Potency,[5],inactive
same,Potency,[13],inactive
same,Potency,[6],inactive
same,Potency,[7],inactive
same,activation,[16]; at 70.3 µM (top of the series),9.99%
same,Potency,[14],inactive
CCCN(CCC)c1c([N+](=O)[O-])cc(C(F)(F)F)c(N)c1[N+](=O)[O-],Potency,[1],48.9 µM (active)
same,Potency,[2],12.2 µM (active)
same,Potency,[3],12.2 µM (active)
same,Potency,[11],60.9 µM (active)
same,Potency,[4],13.6 µM (active)
same,Potency,[5],13.6 µM (active)
same,Potency,[14],15.3 µM (active)
O=[N+]([O-])c1ccccc1Nc1ccccc1,Potency,[1],inactive
same,Potency,[15],inactive
same,Potency,[3],inactive
same,Potency,[9],inactive
same,Potency,[11],inactive
same,Potency,[4],inactive
same,Potency,[5],inactive
same,Potency,[13],inactive
same,Potency,[17],inactive
same,Potency,[6],inactive
same,Potency,[7],inactive
same,activation,[16]; at 70.3 µM (top of the series),4.1%
same,Potency,[18],inactive
same,Potency,[8],inactive
Clc1ccc2cc3ccccc3cc2c1,Potency,[1],inactive
same,Potency,[15],inactive
same,Potency,[3],inactive
same,Potency,[9],inactive
same,Potency,[19],inactive
same,Potency,[10],inactive
same,Potency,[11],inactive
same,Potency,[12],inactive
same,Potency,[4],inactive
same,Potency,[5],inactive
same,Potency,[13],inactive
same,Potency,[17],inactive
same,Potency,[6],inactive
same,Potency,[8],inactive
same,Potency,[14],inactive
O=c1[nH]cnc2nc[nH]c12,Potency,[1],inactive
same,Potency,[15],inactive
same,Potency,[3],inactive
same,Potency,[9],inactive
same,Potency,[11],inactive
same,Potency,[4],inactive
same,Potency,[5],inactive
same,Potency,[13],inactive
same,Potency,[17],inactive
same,Potency,[6],inactive
same,Potency,[7],inactive
same,activation,[16]; at 70.3 µM (top of the series),8.82%
same,Potency,[18],inactive
same,Potency,[8],inactive
same,Potency,[14],inactive
CC/C(=C(\c1ccc(O)cc1)c1ccc(OCCN(C)C)cc1)c1ccccc1,Potency,[1],24.6 µM (active)
same,Potency,[15],0.434 µM (active)
same,Potency,[3],1.09 µM (active)
same,Potency,[9],15.5 µM (active)
same,Potency,[10],inactive
same,Potency,[11],inactive
same,Potency,[4],5.46 µM (active)
same,Potency,[5],12.2 µM (active)
same,Potency,[13],inactive
same,Potency,[6],39 µM (active)
same,Potency,[8],68.7 µM (active)
same,Potency,[14],0.0217 µM (active)
CC1=NC(C)OC1C (centres undefined),Potency,[1],inactive
same,Potency,[15],inactive
same,Potency,[3],inactive
same,Potency,[9],inactive
same,Potency,[10],inactive
same,Potency,[11],inactive
same,Potency,[4],inactive
same,Potency,[5],inactive
same,Potency,[13],inactive
same,Potency,[6],inactive
same,Potency,[7],inactive
same,Potency,[18],inactive
same,Potency,[8],inactive
same,Potency,[14],inactive
Nc1ccccc1O,Potency,[1],inactive
same,Potency,[15],6.77 µM (active)
same,Potency,[3],5.38 µM (active)
same,Potency,[9],inactive
same,Potency,[11],53.8 µM (active)
same,Potency,[4],26.9 µM (active)
same,Potency,[5],42.7 µM (active)
same,Potency,[13],inactive
same,Potency,[17],inactive
same,Potency,[6],inactive
same,Potency,[7],inactive
same,Potency,[14],67.7 µM (active)
Cc1cccc2c1cc1ccc3cccc4ccc2c1c34,Potency,[1],inactive
same,Potency,[15],inactive
same,Potency,[3],inactive
same,Potency,[9],inactive
same,Potency,[11],inactive
same,Potency,[4],inactive
same,Potency,[5],inactive
same,Potency,[13],inactive
same,Potency,[6],inactive
same,activation,[16]; at 95 µM (top of the series),15.8%
same,Potency,[18],inactive
same,Potency,[14],inactive
O=C(OC[C@H]1O[C@@H](OC(=O)c2cc(O)c(O)c(OC(=O)c3cc(O)c(O)c(O)c3)c2)[C@H](OC(=O)c2cc(O)c(O)c(OC(=O)c3cc(O)c(O)c(O)c3)c2)[C@@H](OC(=O)c2cc(O)c(O)c(OC(=O)c3cc(O)c(O)c(O)c3)c2)[C@@H]1OC(=O)c1cc(O)c(O)c(OC(=O)c2cc(O)c(O)c(O)c2)c1)c1cc(O)c(O)c(OC(=O)c2cc(O)c(O)c(O)c2)c1,Potency,[1],16.9 µM (active)
same,Potency,[15],10.6 µM (active) and 16.5 µM (active)
same,Potency,[3],11.9 µM (active)
same,Potency,[9],19 µM (active)
same,Potency,[11],22.1 µM (active)
same,Potency,[4],3.35 µM (active) and 16.5 µM (active)
same,Potency,[5],3.76 µM (active) and 16.5 µM (active)
same,Potency,[13],inactive
same,Potency,[6],6.74 µM (active)
same,Potency,[8],21.1 µM (active)
NC(=O)NS(=O)(=O)c1ccc(N)cc1,Potency,[1],inactive
same,Potency,[2],inactive
same,Potency,[3],inactive
same,Potency,[11],inactive
same,Potency,[4],inactive
same,Potency,[5],inactive
same,Potency,[13],inactive
same,Potency,[17],inactive
same,Potency,[6],inactive
same,Potency,[7],inactive
same,Potency,[18],inactive
same,Potency,[14],inactive
O=C1CCCc2c1cc1ccc3cccc4ccc2c1c34,Potency,[1],inactive
same,Potency,[2],inactive
same,Potency,[3],inactive
same,Potency,[9],inactive
same,Potency,[19],14 µM (active)
same,Potency,[10],inactive
same,Potency,[11],inactive
same,Potency,[12],inactive
same,Potency,[4],inactive
same,Potency,[6],inactive
same,Potency,[16],3.9 µM (active)
same,Potency,[8],inactive
same,Potency,[14],inactive
CC(C)n1nc(-c2cc3cc(O)ccc3[nH]2)c2c(N)ncnc21,Potency,[1],9.52 µM (active)
same,Potency,[2],0.841 µM (active)
same,Potency,[15],2.37 µM (active)
same,Potency,[3],0.944 µM (active)
same,Potency,[4],0.106 µM (active)
same,Potency,[5],0.0944 µM (active)
same,Potency,[7],inactive
same,Potency,[14],0.335 µM (active)
Clc1ccc2n[nH]nc2c1,Potency,[1],inactive
same,Potency,[2],inactive
same,Potency,[9],inactive
same,Potency,[11],inactive
same,Potency,[4],inactive
same,Potency,[5],inactive
same,Potency,[13],inactive
same,Potency,[6],inactive
same,Potency,[8],inactive
same,Potency,[14],inactive
